Assay outcomes deposited in PubChem by several laboratories.
An excerpt weighted towards active compounds, which were near 5.2% of everything screened.
SKN-1 inh = C. elegans SKN-1 inhibition; C. elegans VP596 Pgst-4::GFP/RFP ratio, acrylamide-induced, 24 h; inhibition, % at 21.8 µM; 360,000 compounds, 0.49% hits; AID 624304;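 active = interference check ratio from 0.5 to 1.5 plus GFP to RFP signal ratio inhibition reaching or exceeding a fixed threshold, cut at about 30% in these data, passing the limit was not always enough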
Vif imaging = inhibitors of HIV Vif; HEK293T cells, Vif self-association by quenched fluorescence, imaging, 24 h; inhibition, % at 7.49 µM; AID 602346; 340,000 compounds, 0.35% hits; in the data active = inhibition above about 50%, passing the limit was not always enough
esBAF inh = SWI/SNF esBAF complex inhibition; mouse ES cells, Bmi1-luciferase knock-in reporter, 24 h; 100% = twice the neutral-well signal; reporter increase, % at 12.5 µM; 350,000 compounds, 2% hits; in the data active = activation above about 40%;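 note: a rise in the Bmi1 reporter signal indicates esBAF inhibition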
GRIN3A LBD mod = modulates the human NR3A ligand-binding domain. NR3A LBD differential scanning fluorimetry, Tm shift; 0% = protein alone, 100% = glycine-bound protein. Tm shift relative to glycine control, % at 25 µM. 340,000 compounds, 2.5% hits;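 active = melting temperature shift of at least 10% of the positive control shift, at one fixed dose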
SMARCA2 activ = SMARCA2 function activation, primary screen; activation, % at 9.1 µM; MG213 cells, MMTV-luciferase reporter, dexamethasone, overnight; 370,000 compounds, 1% hits; in the data active = activation above about 7.8%
NadD block = NadD (S. aureus) enzyme inhibition; purified NadD enzyme, colorimetric absorbance read-out; AID 602399; inhibition, % at 20 µM; 360,000 compounds, 0.78% hits; in the data active = inhibition above about 26%
Numbers stand for hits; i = inactive; ? = inconclusive; nt = not tested or not shown.

SMILES	SKN-1 inh	Vif imaging	esBAF inh	GRIN3A LBD mod	SMARCA2 activ	NadD block
C[C@@H]1CCCCO[C@@H](CN(C)Cc2ccccc2)[C@@H](C)CN([C@H](C)CO)C(=O)c2cc(NS(=O)(=O)c3cn(C)cn3)ccc2O1	nt	nt	i	nt	nt	nt
C[C@H]1CN([C@@H](C)CO)C(=O)c2cccc(NS(=O)(=O)c3ccccc3)c2O[C@H]1CN(C)S(=O)(=O)c1ccc(Cl)cc1	nt	nt	i	nt	nt	nt
C[C@H](CO)N1C[C@H](C)[C@H](CN(C)C(=O)Nc2ccc(F)cc2)Oc2ncc(C#C[C@@H](C)O)cc2C1=O	nt	nt	i	nt	nt	nt
CCOc1ccc(CCNC(=O)CS(=O)(=O)Cc2nc(-c3ccc(OC)cc3)oc2C)cc1	i	i	i	i	i	i
C[C@H]1CN([C@@H](C)CO)S(=O)(=O)c2ccc(-c3cccc(F)c3)cc2O[C@H]1CN(C)C	nt	nt	i	nt	nt	nt
CCOC(=O)c1sc2ccccc2c1OC(=O)c1ccccc1	i	i	i	14	i	i
COc1ccc(C(=O)Nc2nc3ccc(OC)cc3s2)cc1	i	i	i	32	i	i
CCC(=O)Nc1ccc2c(c1)OC[C@H](C)N(C(=O)C1CC1)C[C@@H](C)[C@H](OC)CN(C)C2=O	nt	nt	i	nt	nt	nt
CN(C(=O)OC(C)(C)C)c1ccc(-c2nc3ccccc3s2)cc1	43	i	i	i	i	i
O=C(C[C@@H]1CC[C@H](NC(=O)c2cnccn2)[C@H](CO)O1)NCc1ccccc1F	nt	nt	i	nt	nt	nt
O=C(C[C@@H]1C=C[C@@H](NC(=O)Nc2cccc(F)c2)[C@@H](CO)O1)NCC1CC1	nt	nt	i	nt	nt	nt
C[C@@H]1CN([C@H](C)CO)C(=O)c2cc(NC(=O)Nc3cccc4ccccc34)ccc2O[C@H]1CN(C)Cc1ccncc1	nt	nt	i	nt	nt	nt
O=C(Nc1ccc(N2CCOCC2)c(Cl)c1)c1ccc(F)cc1	i	i	?	i	i	i
CCCC(=O)N1CCCC(C(=O)c2cccc(OC(C)C)c2)C1 (stereo unspecified)	i	i	54	i	i	i
CCCOC(=O)c1ccc2c(c1)C(=O)N(c1ccccc1)C2=O	i	i	58.4	i	i	i
C[C@H](CO)N1C[C@H](C)[C@H](CN(C)C(=O)c2cccc(F)c2)Oc2cc(-c3ccncc3)ccc2S1(=O)=O	nt	nt	i	nt	nt	nt
COC(=O)CCC(=O)OC1(C)C(=O)C=C2C=C(c3ccsc3)OC=C2C1=O (stereo unspecified)	i	i	i	i	nt	35
CCCCC(CC)Cn1c(O)c(/C=C2\C=NN=C2c2ccccc2)sc1=S (stereo unspecified)	i	i	nt	21	i	i
O=C(O)c1n[nH]c2c1CC(C1CCCCC1)CC2 (stereo unspecified)	i	nt	nt	i	i	i
CC(=O)c1c(C)[nH]c(C(=O)OCC(=O)Nc2ccc3[nH]c(=O)[nH]c3c2)c1C	i	i	i	21	i	i
C[C@H](CO)N1C[C@H](C)[C@H](CN(C)C(=O)c2ccccc2)OCCCC[C@H](C)Oc2ccc(NC(=O)Cc3ccccc3)cc2C1=O	nt	nt	i	nt	nt	nt
COC(=O)Cc1ccc(NC(=O)c2ccc(Br)o2)cc1	i	i	56.8	i	i	i
Cc1ccc(NC(=S)NCC23C=CC(O2)C2C(=O)N(c4ccc(C)cc4)C(=O)C23)cc1 (stereo unspecified)	i	i	nt	i	i	i
CC1CCCC(NC(=O)COC(=O)c2cc3ccccc3oc2=O)C1C (stereo unspecified)	i	i	68	i	i	i
Cc1cc(C(=O)N/N=C/c2ccc(-c3cccc(Br)c3)o2)n[nH]1	i	i	nt	15	i	i
SMILES	SKN-1 inh	Vif imaging	esBAF inh	GRIN3A LBD mod	SMARCA2 activ	NadD block
COc1ccc(Oc2cn[nH]c2-c2ccc(O)cc2O)cc1	i	i	i	15	i	i
CCN(CC)S(=O)(=O)c1ccc2c(c1)nc(SC(C)C(N)=O)n2-c1ccc(OC)cc1 (stereo unspecified)	29	i	nt	i	i	i
O=C(C[C@@H]1C[C@@H]2c3cc(NS(=O)(=O)c4ccc(F)cc4)ccc3O[C@@H]2[C@H](CO)O1)NCC1CC1	nt	nt	i	nt	nt	nt
CN(C)C(CNC(=O)c1cc2ccccc2oc1=O)c1ccccc1 (stereo unspecified)	i	i	51	i	i	i
COCCn1c(SCC(=O)Nc2ccc(F)cc2)nc2c([nH]c3ccccc32)c1=O	i	i	nt	i	i	i
CO[C@H]1CN(C)C(=O)c2ccc(NC(=O)c3nc4ccccc4s3)cc2OC[C@@H](C)NC[C@H]1C	nt	nt	i	nt	nt	nt
CCNC(=O)C[C@@H]1CC[C@@H](NS(=O)(=O)c2ccc(F)cc2)[C@@H](CO)O1	nt	nt	i	nt	nt	nt
Cc1ccc(CNc2cccnc2)cc1	i	i	58	i	i	i
O=C(c1cc2ccccc2oc1=O)N(Cc1ccc(F)cc1)C1CCS(=O)(=O)C1 (stereo unspecified)	i	i	?	i	i	i
N#C/C(=N\Nc1ccc(F)cc1)C(=O)C1CC1	i	i	nt	i	i	i
Cc1cccc(N2CC34C=CC(O3)C(C(=O)O)C4C2=O)c1 (stereo unspecified)	i	i	i	i	i	i
COCC(=O)NCc1ccc2c(c1)cc(C)n2C	47.1	i	nt	i	i	i
CC(=O)Nc1ccc2c(c1)-c1ccc(F)cc1C2	i	i	nt	i	i	i
C[C@@H]1CN([C@H](C)CO)C(=O)Cc2cc(NC(=O)NC3CCCCC3)ccc2O[C@H]1CN(C)Cc1ccc(-c2ccccc2)cc1	nt	nt	i	nt	nt	nt
CSCCC(NS(=O)(=O)c1ccccc1F)C(=O)OCc1ccccc1Cl (stereo unspecified)	i	i	nt	20	i	i
CC(C)Cn1c(CN2C(=O)c3ccccc3C2=O)nc2ccccc2c1=O	i	i	i	20	i	i
CCOC(=O)c1ccc(Nc2cc(C)nc(-c3ccccc3O)n2)cc1	i	i	i	35	i	i
Cc1[nH]c2ccccc2c1C(=O)COC(=O)c1c(-c2c(F)cccc2Cl)noc1C	i	i	nt	28.9	i	i
COC(=O)c1ccc(C(=O)Nc2nc3cc(N)c(C)cc3s2)cc1	i	i	i	36	i	i
C[C@H](CO)N1C[C@H](C)[C@H](CN(C)S(C)(=O)=O)Oc2ccc(N(C)C)cc2CC1=O	nt	nt	i	nt	nt	nt
COc1ccc(NC(=O)/C=C/c2c(Cl)nc3ccccn23)cc1	i	i	nt	17	i	i
COc1cc(/C=N/NC(=O)c2nnn(-c3nonc3N)c2C(C)C)ccc1O	i	i	i	30	i	i
CCN(CC)S(=O)(=O)c1ccc(NC(=O)Nc2cccc(C(F)(F)F)c2)cc1	i	i	i	31	i	i
Clc1ccc(-c2csc(N/N=C\c3cccnc3)n2)cc1	i	i	nt	i	i	i
CCCCCN=C(C)c1c(O)c2ccccc2oc1=O	i	i	58	i	i	i
CN1C(=O)c2cc(NC(=O)c3cccs3)ccc2OC[C@H]2O[C@@H](CC(=O)O)CC[C@H]21	nt	nt	i	nt	nt	nt
COc1cc(-c2nc3ccc(C)cn3c2Nc2ccc3c(c2)OCCO3)ccc1O	i	i	i	23	i	i
COc1ccccc1N(C)S(=O)(=O)c1ccc(C(=O)OCC(=O)N(C)c2ccccc2)cc1	i	nt	i	i	i	i
O=C(O)C1C2C=CC3(CN(c4cccc(C(F)(F)F)c4)C(=O)C13)O2 (stereo unspecified)	i	i	i	11	i	i
